Measurements from the supplement of paper PMC11732987, “Enantioselective OTUD7B fragment discovery through chemoproteomics screening and high-throughput optimisation” (Communications Chemistry, 2025).

What was measured:
Test in all cases: log2 ratio of Biotin-Ahx-Ub-VS probe labelling (fragment/DMSO); higher = less target engagement (more negative = stronger competition), active = hit call of the paper (q ≤ 0.05, log2 ratio ≤ -1)
Settings in all cases: compound concentration: 200 uM; treatment time: 3 h
[1] = molecular target: T1, USP19 (UniProt O94966)
T1 sequence (whole entry): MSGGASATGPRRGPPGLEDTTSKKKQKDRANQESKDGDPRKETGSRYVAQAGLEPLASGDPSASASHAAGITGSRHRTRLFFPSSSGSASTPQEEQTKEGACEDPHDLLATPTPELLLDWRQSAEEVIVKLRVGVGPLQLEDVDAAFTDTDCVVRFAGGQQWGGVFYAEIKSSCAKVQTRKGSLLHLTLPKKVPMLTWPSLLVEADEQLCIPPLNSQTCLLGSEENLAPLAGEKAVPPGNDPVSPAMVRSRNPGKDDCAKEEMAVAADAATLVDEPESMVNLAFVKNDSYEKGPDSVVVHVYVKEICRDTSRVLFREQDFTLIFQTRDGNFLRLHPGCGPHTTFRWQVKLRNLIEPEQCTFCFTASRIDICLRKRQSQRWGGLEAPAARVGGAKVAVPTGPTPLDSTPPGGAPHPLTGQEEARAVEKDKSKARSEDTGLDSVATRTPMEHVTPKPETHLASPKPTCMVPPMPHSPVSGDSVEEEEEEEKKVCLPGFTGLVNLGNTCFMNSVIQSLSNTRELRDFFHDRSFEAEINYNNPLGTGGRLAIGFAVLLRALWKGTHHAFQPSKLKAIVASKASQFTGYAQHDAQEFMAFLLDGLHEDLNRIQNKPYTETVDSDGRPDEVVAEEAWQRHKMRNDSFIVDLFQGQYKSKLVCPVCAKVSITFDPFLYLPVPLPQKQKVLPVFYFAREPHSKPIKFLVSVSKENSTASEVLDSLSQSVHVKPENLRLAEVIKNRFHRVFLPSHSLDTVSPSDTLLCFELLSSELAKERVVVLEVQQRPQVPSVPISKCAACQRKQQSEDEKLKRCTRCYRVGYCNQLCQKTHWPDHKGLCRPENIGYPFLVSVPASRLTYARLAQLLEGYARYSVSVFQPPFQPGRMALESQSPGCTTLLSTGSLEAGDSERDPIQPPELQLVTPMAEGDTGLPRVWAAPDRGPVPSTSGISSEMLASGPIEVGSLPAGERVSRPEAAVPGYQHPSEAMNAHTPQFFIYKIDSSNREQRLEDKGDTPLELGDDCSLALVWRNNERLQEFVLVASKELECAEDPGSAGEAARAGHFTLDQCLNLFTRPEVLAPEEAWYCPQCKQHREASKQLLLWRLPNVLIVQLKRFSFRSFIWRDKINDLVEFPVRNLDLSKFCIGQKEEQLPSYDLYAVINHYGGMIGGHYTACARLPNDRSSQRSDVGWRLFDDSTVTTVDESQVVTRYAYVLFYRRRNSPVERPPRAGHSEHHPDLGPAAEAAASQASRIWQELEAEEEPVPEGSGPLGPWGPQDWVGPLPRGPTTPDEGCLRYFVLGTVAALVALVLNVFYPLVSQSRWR
Procedure, shortened: (§1)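 Fragment (200 µM) or vehicle was incubated for 3 h with triplicate HEK293T lysate samples of 495 µg, which were then treated with Biotin-Ahx-Ub-VS at 0.5 µM final for 1 h. Labelled DUBs were enriched on NeutrAvidin, digested with LysC and trypsin, and analysed by diaPASEF LC-MS/MS. Values are average log2 fragment/vehicle ratios from an unpaired t-test on global-median-normalised Spectronaut label-free quantities, using proteins with ≥2 unique peptides.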

[2] = molecular target: USP24 (UniProt Q9UPU5)
USP24, sequence (Q9UPU5 whole entry): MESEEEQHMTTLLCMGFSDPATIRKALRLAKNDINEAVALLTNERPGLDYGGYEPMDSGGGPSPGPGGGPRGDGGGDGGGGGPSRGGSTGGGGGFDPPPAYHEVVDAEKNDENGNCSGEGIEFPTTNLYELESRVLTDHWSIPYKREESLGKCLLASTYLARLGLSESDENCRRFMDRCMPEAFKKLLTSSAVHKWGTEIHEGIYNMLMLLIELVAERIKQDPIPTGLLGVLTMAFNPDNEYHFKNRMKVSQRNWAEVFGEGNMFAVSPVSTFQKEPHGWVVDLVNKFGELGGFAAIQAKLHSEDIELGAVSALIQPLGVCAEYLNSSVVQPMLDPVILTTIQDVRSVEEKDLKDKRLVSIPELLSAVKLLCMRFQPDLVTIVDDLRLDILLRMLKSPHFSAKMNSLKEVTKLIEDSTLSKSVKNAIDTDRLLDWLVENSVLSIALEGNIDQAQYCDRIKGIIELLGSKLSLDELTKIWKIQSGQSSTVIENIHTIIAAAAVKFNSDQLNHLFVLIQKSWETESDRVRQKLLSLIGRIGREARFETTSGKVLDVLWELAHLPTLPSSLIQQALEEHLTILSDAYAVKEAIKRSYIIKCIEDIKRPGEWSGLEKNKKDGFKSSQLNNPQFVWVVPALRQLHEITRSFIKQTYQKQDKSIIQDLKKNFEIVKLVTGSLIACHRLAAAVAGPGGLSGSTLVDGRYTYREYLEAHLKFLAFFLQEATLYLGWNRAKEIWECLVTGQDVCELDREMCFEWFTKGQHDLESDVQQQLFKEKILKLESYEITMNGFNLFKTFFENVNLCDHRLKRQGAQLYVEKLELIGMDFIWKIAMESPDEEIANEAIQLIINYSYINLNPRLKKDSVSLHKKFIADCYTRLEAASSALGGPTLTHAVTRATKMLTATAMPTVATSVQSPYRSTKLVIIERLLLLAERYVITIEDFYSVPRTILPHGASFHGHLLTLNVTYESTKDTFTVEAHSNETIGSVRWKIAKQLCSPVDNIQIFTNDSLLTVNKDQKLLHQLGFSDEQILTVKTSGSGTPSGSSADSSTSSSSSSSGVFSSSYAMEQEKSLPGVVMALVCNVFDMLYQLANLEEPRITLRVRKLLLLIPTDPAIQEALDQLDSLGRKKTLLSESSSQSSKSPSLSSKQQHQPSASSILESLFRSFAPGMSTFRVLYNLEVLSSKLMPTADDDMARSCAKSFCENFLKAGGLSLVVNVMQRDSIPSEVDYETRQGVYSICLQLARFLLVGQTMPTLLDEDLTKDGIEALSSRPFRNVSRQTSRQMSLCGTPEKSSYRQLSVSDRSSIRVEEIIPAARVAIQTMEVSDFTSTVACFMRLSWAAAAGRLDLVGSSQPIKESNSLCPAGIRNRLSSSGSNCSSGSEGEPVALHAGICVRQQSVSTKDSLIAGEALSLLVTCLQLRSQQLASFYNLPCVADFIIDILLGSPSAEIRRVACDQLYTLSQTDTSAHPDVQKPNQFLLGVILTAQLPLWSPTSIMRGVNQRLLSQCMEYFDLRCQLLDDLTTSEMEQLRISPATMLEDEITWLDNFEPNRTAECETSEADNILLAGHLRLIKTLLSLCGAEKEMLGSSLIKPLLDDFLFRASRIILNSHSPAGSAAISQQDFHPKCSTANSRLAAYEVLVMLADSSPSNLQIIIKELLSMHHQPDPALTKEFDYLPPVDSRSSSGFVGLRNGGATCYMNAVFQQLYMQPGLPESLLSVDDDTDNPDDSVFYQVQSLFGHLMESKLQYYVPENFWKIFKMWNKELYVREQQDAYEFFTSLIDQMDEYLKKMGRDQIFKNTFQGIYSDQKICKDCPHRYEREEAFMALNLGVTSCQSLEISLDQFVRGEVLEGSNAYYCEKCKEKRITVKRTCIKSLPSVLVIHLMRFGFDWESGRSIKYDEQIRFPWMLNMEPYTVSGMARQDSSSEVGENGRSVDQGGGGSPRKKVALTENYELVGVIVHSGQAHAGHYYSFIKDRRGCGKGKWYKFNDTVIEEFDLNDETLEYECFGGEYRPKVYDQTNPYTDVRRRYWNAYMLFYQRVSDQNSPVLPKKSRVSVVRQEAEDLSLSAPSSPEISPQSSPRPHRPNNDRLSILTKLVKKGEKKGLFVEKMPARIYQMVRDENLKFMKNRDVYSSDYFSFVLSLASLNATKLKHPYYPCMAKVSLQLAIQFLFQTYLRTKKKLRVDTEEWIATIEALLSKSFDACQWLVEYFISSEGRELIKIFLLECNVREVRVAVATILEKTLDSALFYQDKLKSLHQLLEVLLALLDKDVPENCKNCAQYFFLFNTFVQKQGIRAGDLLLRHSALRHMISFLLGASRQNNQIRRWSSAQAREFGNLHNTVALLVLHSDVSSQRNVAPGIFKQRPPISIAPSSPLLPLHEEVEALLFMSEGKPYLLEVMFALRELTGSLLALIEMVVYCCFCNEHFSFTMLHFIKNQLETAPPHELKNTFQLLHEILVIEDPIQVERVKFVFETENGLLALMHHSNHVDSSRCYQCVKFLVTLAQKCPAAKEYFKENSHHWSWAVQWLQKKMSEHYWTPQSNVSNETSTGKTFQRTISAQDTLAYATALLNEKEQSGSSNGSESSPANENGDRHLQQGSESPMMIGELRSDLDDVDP
Procedure, shortened: as §1

[3] = molecular target: T2, USP25 (UniProt Q9UHP3)
T2 sequence (whole entry): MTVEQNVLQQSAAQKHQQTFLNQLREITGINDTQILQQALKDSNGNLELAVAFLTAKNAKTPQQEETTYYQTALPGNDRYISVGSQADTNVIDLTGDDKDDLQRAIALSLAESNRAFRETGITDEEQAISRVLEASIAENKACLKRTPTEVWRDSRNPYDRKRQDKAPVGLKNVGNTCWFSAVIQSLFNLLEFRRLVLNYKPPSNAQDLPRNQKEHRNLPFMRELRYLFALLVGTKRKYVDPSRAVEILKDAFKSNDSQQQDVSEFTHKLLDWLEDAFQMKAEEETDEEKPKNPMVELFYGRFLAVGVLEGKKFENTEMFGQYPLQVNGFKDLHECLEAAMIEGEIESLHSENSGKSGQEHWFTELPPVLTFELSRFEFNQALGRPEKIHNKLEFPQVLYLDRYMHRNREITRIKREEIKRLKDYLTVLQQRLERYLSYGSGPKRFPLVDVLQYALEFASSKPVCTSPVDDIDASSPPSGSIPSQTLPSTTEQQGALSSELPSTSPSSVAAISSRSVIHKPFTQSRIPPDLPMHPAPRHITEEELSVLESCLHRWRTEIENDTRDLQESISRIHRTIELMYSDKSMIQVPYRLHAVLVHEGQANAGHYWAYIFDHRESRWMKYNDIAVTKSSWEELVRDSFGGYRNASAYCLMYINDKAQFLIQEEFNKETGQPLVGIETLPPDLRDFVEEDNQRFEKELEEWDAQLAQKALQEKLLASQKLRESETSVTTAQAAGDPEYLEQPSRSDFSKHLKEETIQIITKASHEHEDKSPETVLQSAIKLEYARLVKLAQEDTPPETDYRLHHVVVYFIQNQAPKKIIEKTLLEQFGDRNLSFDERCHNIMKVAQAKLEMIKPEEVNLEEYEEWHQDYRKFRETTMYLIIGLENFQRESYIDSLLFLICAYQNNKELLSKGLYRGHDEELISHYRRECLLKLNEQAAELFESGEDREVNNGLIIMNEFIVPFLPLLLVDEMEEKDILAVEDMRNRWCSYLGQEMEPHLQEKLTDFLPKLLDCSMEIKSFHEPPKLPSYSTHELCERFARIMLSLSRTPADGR
Procedure, shortened: as §1

[4] = molecular target: T3, USP28 (UniProt Q96RU2)
T3 sequence (whole entry): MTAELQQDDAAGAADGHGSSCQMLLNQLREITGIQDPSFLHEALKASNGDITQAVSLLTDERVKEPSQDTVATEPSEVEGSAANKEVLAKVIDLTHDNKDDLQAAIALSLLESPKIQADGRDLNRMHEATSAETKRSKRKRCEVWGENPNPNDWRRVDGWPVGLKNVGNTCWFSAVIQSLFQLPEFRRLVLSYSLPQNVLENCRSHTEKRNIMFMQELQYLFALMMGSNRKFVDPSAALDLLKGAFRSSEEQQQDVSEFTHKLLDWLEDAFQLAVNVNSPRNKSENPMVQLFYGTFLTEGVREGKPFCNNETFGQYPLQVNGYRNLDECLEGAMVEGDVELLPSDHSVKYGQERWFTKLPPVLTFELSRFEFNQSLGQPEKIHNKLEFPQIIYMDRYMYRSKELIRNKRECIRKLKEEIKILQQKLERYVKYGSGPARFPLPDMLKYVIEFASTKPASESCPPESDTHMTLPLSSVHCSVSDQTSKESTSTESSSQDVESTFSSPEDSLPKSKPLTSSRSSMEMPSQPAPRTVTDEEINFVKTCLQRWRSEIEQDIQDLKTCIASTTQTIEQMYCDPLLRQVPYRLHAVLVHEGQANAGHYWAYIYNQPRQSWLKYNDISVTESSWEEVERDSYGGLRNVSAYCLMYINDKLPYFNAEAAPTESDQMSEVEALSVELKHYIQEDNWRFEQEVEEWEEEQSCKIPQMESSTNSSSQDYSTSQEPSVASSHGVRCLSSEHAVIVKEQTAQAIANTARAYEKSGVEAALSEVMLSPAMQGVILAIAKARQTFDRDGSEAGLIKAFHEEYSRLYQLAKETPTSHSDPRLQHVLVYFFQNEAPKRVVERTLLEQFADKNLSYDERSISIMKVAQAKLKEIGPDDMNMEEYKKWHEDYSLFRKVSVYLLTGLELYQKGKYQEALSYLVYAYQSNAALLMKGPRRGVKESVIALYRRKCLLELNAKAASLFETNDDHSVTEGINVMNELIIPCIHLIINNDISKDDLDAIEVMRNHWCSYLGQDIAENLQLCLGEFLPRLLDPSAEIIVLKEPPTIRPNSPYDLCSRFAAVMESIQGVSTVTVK
Procedure, shortened: as §1

Measured: log2 ratio of Biotin-Ahx-Ub-VS probe labelling

Cc1ncc2c(n1)CCN(C(=O)CCl)C2
inactive: [1] -0.479 | [2] -0.198 | [3] -0.361 | [4] -0.688
